Data: PubChem BioAssay (NCATS)
Results filed as inconclusive are left out. Calls of active or inactive are those of the source. Calls come from the whole dose curve; as a rule, active = well fitted inhibition curve with a large enough effect; inconclusive = small, poorly fitted or top-dose-only effect; inactive = flat fitted curve, though single readings scatter.

What was measured:
[1] = qHTS profiling for inhibitors of Plasmodium falciparum proliferation (AID 504749); note: nearly all actives have a fitted effect of over 60% in size;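 for activity, negative = inhibition: 0% = DMSO vehicle and full inhibition = artemisinin control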; conditions: P. falciparum in erythrocytes, SYBR Green DNA, 72 h
Outline: (§1)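 P. falciparum-infected erythrocytes (0.3% parasitemia, 2.5% hematocrit final) were exposed to compounds for 72 h at 37 C in 5% CO2, then lysed with SYBR Green buffer overnight at room temperature; parasite DNA fluorescence was normalized to artemisinin and DMSO controls.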

3D7 = assay: as above; conditions: P. falciparum in erythrocytes, SYBR Green DNA, 72 h; series mostly up to 28.7 µM
Outline: as §1

AA1029 = assay: as above; conditions: P. falciparum in erythrocytes, SYBR Green DNA, 72 h; series mostly up to 28.7 µM
Outline: as §1

AS120 = assay: as above; conditions: P. falciparum in erythrocytes, SYBR Green DNA, 72 h; series mostly up to 28.7 µM
Outline: as §1

ATS189 = assay: as above; conditions: P. falciparum in erythrocytes, SYBR Green DNA, 72 h; series mostly up to 28.7 µM
Outline: as §1

7G8 = assay: as above; conditions: P. falciparum in erythrocytes, SYBR Green DNA, 72 h; series mostly up to 28.7 µM
Outline: as §1

[2] = at 28.7 µM (top of the series), parasite line A
[3] = at 28.7 µM (top of the series), parasite line B
[4] = at 12.8 µM (top of the series), parasite line A
[5] = at 12.8 µM (top of the series), parasite line B
Potency is the fitted concentration of half-maximal effect.

COC(=O)C1=C(C)NC(C)=C(C(=O)OC)C1c1ccccc1[N+](=O)[O-]
inactive: activity, negative = inhibition [1, 2] -7.51% | activity, negative = inhibition [1, 3] -24% | Potency (3D7) | Potency (AA1029) | Potency (AS120) | Potency (ATS189)

NC1CCN(c2cccc(Cl)n2)CC1
inactive: activity, negative = inhibition [1, 2] 13.3% | activity, negative = inhibition [1, 3] 5.51% | Potency (3D7) | Potency (AS120) | Potency (ATS189)

CCCc1c(OCCCCc2nn[nH]n2)ccc(C(C)=O)c1O
active: Potency (7G8) 12.6 µM
inactive: activity, negative = inhibition [1, 3] -24.5% | Potency (3D7) | Potency (AA1029) | Potency (AS120)

O=C(O)COc1nn(Cc2ccccc2)c2ccccc12
inactive: activity, negative = inhibition [1, 2] 1.43% | activity, negative = inhibition [1, 3] 10.4% | Potency (3D7) | Potency (7G8) | Potency (AA1029) | Potency (AS120) | Potency (ATS189)

CCCn1cnc2c1c(=O)n(CCCCC(C)=O)c(=O)n2C
active: Potency (7G8) 11.2 µM
inactive: activity, negative = inhibition [1, 2] -5.61% | activity, negative = inhibition [1, 3] -0.0808% | Potency (3D7) | Potency (AA1029) | Potency (AS120) | Potency (ATS189)

O=C1OC(OC(=O)c2cccnc2Nc2cccc(C(F)(F)F)c2)c2ccccc21 (configuration not stated)
inactive: activity, negative = inhibition [1, 2] -4.18% | activity, negative = inhibition [1, 3] 2.45% | Potency (3D7) | Potency (7G8) | Potency (AA1029) | Potency (AS120) | Potency (ATS189)

Cc1ccc(C(C)C)cc2c(C)ccc1-2
inactive: activity, negative = inhibition [1, 2] -17.3% | activity, negative = inhibition [1, 3] -20.9% | Potency (3D7) | Potency (AA1029) | Potency (AS120) | Potency (ATS189)

O=c1[nH]c(=O)c2[nH]c(=O)[nH]c2[nH]1
inactive: activity, negative = inhibition [1, 2] -3.55% | activity, negative = inhibition [1, 3] 2.26% | Potency (3D7) | Potency (7G8) | Potency (AA1029) | Potency (AS120) | Potency (ATS189)

CCC(=O)c1ccc(O)cc1
inactive: activity, negative = inhibition [1, 2] 12.2% | activity, negative = inhibition [1, 3] 2.42% | Potency (3D7) | Potency (7G8) | Potency (AA1029) | Potency (AS120) | Potency (ATS189)

CN1CCN(C2Cc3ccccc3Sc3ccc(Cl)cc32)CC1 (configuration not stated)
active: Potency (7G8) 8.91 µM
inactive: activity, negative = inhibition [1, 2] -18.4% | activity, negative = inhibition [1, 3] -6.83% | Potency (3D7) | Potency (ATS189)

CC[C@@]1(c2ccccc2)NC(=O)N(C)C1=O
inactive: activity, negative = inhibition [1, 2] -2.42% | activity, negative = inhibition [1, 3] 13.3% | Potency (3D7) | Potency (AA1029) | Potency (AS120) | Potency (ATS189)

Oc1ccc(C(O)CNCCCCCCNCC(O)c2ccc(O)c(O)c2)cc1O (configuration not stated)
active: Potency (7G8) 3.55 µM

NC(=O)N/N=C/c1ccc([N+](=O)[O-])o1
active: Potency ([1]; parasite line A) 12.6 µM | Potency (3D7) 8.91 µM | Potency (7G8) 10 µM

[Cl][In]([Cl])[Cl]
inactive: activity, negative = inhibition [1, 2] -23.4% | activity, negative = inhibition [1, 3] -19.4% | Potency (AA1029)
active: Potency (7G8) 2 µM

CNCCCC1c2ccccc2C=Cc2ccccc21
inactive: activity, negative = inhibition [1, 4] 3.94% | activity, negative = inhibition [1, 5] -1.98% | Potency (3D7) | Potency (AS120) | Potency (ATS189)
active: Potency (7G8) 5.62 µM

C[C@]12C[C@H](O)[C@H]3[C@@H](CCC4=CC(=O)CC[C@@]43C)[C@@H]1CC[C@@H]2C(=O)CO
inactive: Potency (3D7) | Potency (7G8)

CCCCOC(=O)c1ccc(O)cc1
inactive: activity, negative = inhibition [1, 2] 8.74% | activity, negative = inhibition [1, 3] 8.94% | Potency (3D7) | Potency (AA1029) | Potency (AS120) | Potency (ATS189)

CC(=O)c1ccc2c(c1)N(CCCN(C)C)c1ccccc1S2
inactive: activity, negative = inhibition [1, 4] 7.32% | activity, negative = inhibition [1, 5] -24.3% | Potency (3D7) | Potency (7G8) | Potency (AA1029) | Potency (AS120) | Potency (ATS189)

CC1=C(CC(=O)O)c2cc(F)ccc2/C1=C\c1ccc(S(C)=O)cc1 (configuration not stated)
inactive: activity, negative = inhibition [1, 2] -3.64% | activity, negative = inhibition [1, 3] -4.38% | Potency (3D7) | Potency (AA1029) | Potency (AS120) | Potency (ATS189)

COCCOC(=O)C1=C(C)NC(C)=C(C(=O)OC/C=C/c2ccccc2)C1c1cccc([N+](=O)[O-])c1 (configuration not stated)
active: Potency (3D7) 12.6 µM | Potency (7G8) 7.94 µM | Potency (AA1029) 8.91 µM | Potency (AS120) 11.2 µM

CSc1ccc2c(c1)C(N1CCN(C)CC1)Cc1ccccc1S2 (configuration not stated)
active: Potency (7G8) 10 µM

CSc1ccc2c(c1)N(CCC1CCCCN1C)c1ccccc1S2 (configuration not stated)
active: Potency (7G8) 5.62 µM | Potency (AA1029) 10 µM | Potency (AS120) 11.2 µM

OCCN1CCN(CCCN2c3ccccc3Sc3ccc(Cl)cc32)CC1
active: Potency (7G8) 4.47 µM | Potency (AA1029) 3.55 µM | Potency (AS120) 3.98 µM

CCCCCCCCCCCCCCCC(=O)NCCO
inactive: activity, negative = inhibition [1, 2] 5.7% | activity, negative = inhibition [1, 3] 4.77% | Potency (3D7) | Potency (AA1029) | Potency (AS120) | Potency (ATS189)

CN(C)CCCN1c2ccccc2Sc2ccc(Cl)cc21
active: Potency (7G8) 10 µM

NCCNCCNCCNCCN
inactive: activity, negative = inhibition [1, 2] 12.5% | activity, negative = inhibition [1, 3] -2.06% | Potency (3D7) | Potency (7G8) | Potency (AA1029) | Potency (AS120) | Potency (ATS189)

O=c1cc[nH]c(=S)[nH]1
inactive: activity, negative = inhibition [1, 2] 1.45% | activity, negative = inhibition [1, 3] 6.46% | Potency (3D7) | Potency (7G8) | Potency (AA1029) | Potency (AS120) | Potency (ATS189)

Cc1c(Cl)cccc1Nc1ccccc1C(=O)O
inactive: activity, negative = inhibition [1, 2] -2.73% | activity, negative = inhibition [1, 3] 8.76% | Potency (3D7) | Potency (AA1029) | Potency (AS120) | Potency (ATS189)

O=C1c2c(O)cccc2Cc2cccc(O)c21
inactive: activity, negative = inhibition [1, 2] 14.6% | activity, negative = inhibition [1, 3] -4.21% | Potency (3D7) | Potency (7G8) | Potency (AA1029) | Potency (AS120) | Potency (ATS189)

OCc1cc(C(O)CNCCCCCCOCCCCc2ccccc2)ccc1O (configuration not stated)
inactive: activity, negative = inhibition [1, 3] -10.7% | Potency (3D7) | Potency (AA1029) | Potency (AS120) | Potency (ATS189)

CCn1cc(C(=O)O)c(=O)c2cnc(N3CCNCC3)nc21
inactive: activity, negative = inhibition [1, 4] 7.13% | activity, negative = inhibition [1, 5] -22.6% | Potency (3D7) | Potency (7G8) | Potency (AA1029) | Potency (AS120) | Potency (ATS189)

Oc1cccc(O)c1
inactive: activity, negative = inhibition [1, 2] 9.04% | activity, negative = inhibition [1, 3] 15.9% | Potency (3D7) | Potency (7G8) | Potency (AA1029) | Potency (AS120) | Potency (ATS189)
